Data from PubChem BioAssay AID1851 (National Center for Advancing Translational Sciences (NCATS), 2009).
Screen size: about 16,000 compounds; about 5,100 (32%) were called active. Another 25% or so got no clear call; they are omitted. Some of the results follow. Values without a mark were called inactive. Calls follow the shape of the dose curve; as a rule, active = well fitted curve in the direction sought with a large enough effect; inconclusive = small, poorly fitted or top-dose-only effect, or effect the other way; inactive = no such curve, though single readings can be large or run the other way.

The compounds below were run against Cytochrome P450 3A4 (Homo sapiens) (UniProt P08684) (assay: Cytochrome panel assay with activity outcomes). Conditions: recombinant CYP, pro-luciferin dealkylation, luminescence, p450-cyp3a4; series mostly up to 57.1 µM; activity, negative = inhibition: at the top concentration.
% is scaled to controls: 0 for no effect and ±100 for the full control effect.

Cytochrome P450 3A4 (Homo sapiens), sequence (P08684 whole entry, looked up): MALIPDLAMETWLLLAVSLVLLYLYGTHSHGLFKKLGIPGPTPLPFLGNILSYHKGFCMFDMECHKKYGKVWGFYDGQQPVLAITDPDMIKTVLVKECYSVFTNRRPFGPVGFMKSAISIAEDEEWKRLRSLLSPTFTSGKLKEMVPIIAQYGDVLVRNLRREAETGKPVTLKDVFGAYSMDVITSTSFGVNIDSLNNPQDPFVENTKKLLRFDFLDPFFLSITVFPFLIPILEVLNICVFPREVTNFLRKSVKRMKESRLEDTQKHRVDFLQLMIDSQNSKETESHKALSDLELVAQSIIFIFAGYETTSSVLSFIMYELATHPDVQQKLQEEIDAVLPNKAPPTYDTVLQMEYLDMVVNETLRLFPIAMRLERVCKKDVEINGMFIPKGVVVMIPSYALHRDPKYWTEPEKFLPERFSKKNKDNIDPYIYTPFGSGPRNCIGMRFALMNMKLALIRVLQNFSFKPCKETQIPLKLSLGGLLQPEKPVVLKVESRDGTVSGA

| Structure (SMILES) | activity, negative = inhibition | AC50 |
| --- | --- | --- |
| COc1cccc(/C=N/n2nnc3c(cnn3-c3ccccc3)c2=O)c1 | 22% |  |
| COc1ccc(C2CC(=O)c3cnc(Nc4cc(C)cc(C)c4)nc3C2)cc1 (stereo unspecified) |  | 4.47 µM (active) |
| COc1nc(N)nc2c1ncn2[C@@H]1C[C@H](O)[C@@H](CO)O1 | -13.7% [at 11.4 µM] |  |
| N#CC1=C(N)OC2=C(C(=O)CCC2)C12CCC1(CC2)OCCO1 | -15.2% |  |
| O=Nc1ccc(NOC(=O)c2ccc(Br)cc2)cc1 | 8.94% |  |
| Cc1ccccc1-c1nccc(NCc2cccnc2)n1 |  | 3.98 µM (active) |
| COc1ccc(C2=NOC(C(=O)NCCN3CCOCC3)C2)cc1 (stereo unspecified) | -26.8% |  |
| CN(Cc1ccco1)c1ncncc1-c1ccc2c(c1)OCO2 |  | 1.26 µM (active) |
| CC(=O)c1c(N=CN(C)C)nc(C)nc1-c1ccccc1 | -8.85% |  |
| O=C(CCl)Nc1ccc(Oc2cnc3ccccc3n2)cc1 |  | 14.1 µM (active) |
| COc1ccccc1NC(=S)NNC(=O)c1c(Cl)c(C)nn1C |  | 15.8 µM (active) |
| O=C(O)[C@@H](c1ccccc1)[C@@H](C(=O)O)c1ccccc1 | -6.94% [at 11.4 µM] |  |
| COc1ccccc1CCn1c(=O)c(-c2ccc(F)cc2)nc2cncnc21 |  | 3.98 µM (active) |
| COCC(=O)N1CCC2(CCCN(c3ncccn3)C2)CC1 | -6.09% |  |
| CCN(CCCc1ccccc1)CCCc1ccccc1 | -5.25% [at 25.6 µM] |  |
| O=C(O)Cc1cc2ccccc2nc1C(=O)O | 9.42% |  |
| CN(C)C(=O)/N=N\C(=O)N(C)C | -6.3% |  |
| Cn1c(=O)n(-c2cccc(Cl)c2)c(=O)c2c3c(sc21)COC(C)(C)C3 | -4.67% [at 2.29 µM] |  |
| COc1ccc(-n2c(=O)cnc3cnc(Oc4ccccc4)nc32)cc1 |  | 15.8 µM (active) |
| CN(Cc1ccco1)c1ccnc(-c2cccnc2)n1 |  | 12.6 µM (active) |
| O=C(CSc1nnc(-c2ccccc2)n1-c1ccccc1)c1cccs1 |  | 7.08 µM (active) |
| CCOC(=O)c1cnc(N(C)C)nc1SC(=N)N | -4.2% [at 11.4 µM] |  |
| O=C(Nc1nnc(C2CC2)s1)C1Cc2ccccc2CN1S(=O)(=O)c1ccccc1F (stereo unspecified) |  | 7.08 µM (active) |
| COc1cc(CNCCc2ccccc2)ccc1OCC(=O)NC(C)(C)C | 3.22% |  |
| Cc1nonc1NCn1nnc2ccccc21 | 2.63% |  |
| NC(N)=NC(N)=Nc1ccccc1 | -12.3% |  |

| Structure (SMILES) | activity, negative = inhibition | AC50 |
| --- | --- | --- |
| COc1ccc(-c2cc(-c3c(O)c(OC)c4occc4c3OC)[nH]n2)cc1OC |  | 7.94 µM (active) |
| C[C@@]1(C(NC(=O)c2ccc(-c3ccccc3)cc2)c2ccc(Cl)cc2)C[C@H]1C1CCCCC1 (stereo partly specified) | -13.8% |  |
| CC(C)c1nnc(NC(=O)c2sc3ccccc3c2Cl)s1 | 7.5% |  |
| CSc1ccccc1NC(=O)CSCc1ccc(C)cc1 | -20% [at 11.4 µM] |  |
| Cc1ccc(OCC(=O)NC2=NCCS2)cc1 | -22.5% [at 11.4 µM] |  |
| CS(=O)(=O)N1CCC2(CC1)CN(C(=O)Nc1ccccc1)C2 | -13% |  |
| COc1ccc2[nH]cc(CCNc3nc(-c4cccnc4)nc4ccccc34)c2c1 |  | 1.58 µM (active) |
| CCn1c(=O)[nH]c2ccccc2c1=O | 5.24% [at 2.29 µM] |  |
| CC(C)C(NS(=O)(=O)c1cccc2nsnc12)C(=O)N1CCc2ccccc2C1 (stereo unspecified) |  | 7.08 µM (active) |
| CC(C)c1ccc(-c2nnn(CCC(=O)O)n2)cc1 | -9.35% |  |
| COc1ccccc1NC(=O)Cn1nnc(-c2ccccc2NC(=O)c2cc3ccccc3oc2=O)n1 |  | 3.55 µM (active) |
| O=C(O)CSc1sc(=S)sc1SCC(=O)O |  | 11.2 µM (active) |
| CC(C)(C)[Si](C)(C)c1c2c(nc3ccc(OCc4ccccc4)cc13)-c1cccc(=O)n1C2 |  | 15.8 µM (active) |
| CN1CCN(C(=O)c2ccc(COc3ccc(C(C)(C)C)cc3)o2)CC1 | -9.09% [at 2.29 µM] |  |
| CS(=O)(=O)N1CCC2(CCN(c3ccncc3)CC2)CC1 | -8.79% |  |
| N#CCCn1c(=O)c(-c2ccccc2)nc2cnc(Nc3ccccc3)nc21 | -28.1% |  |
| Cc1[nH]c2c(C)cccc2c1CCNC(=O)c1ccc2c(c1[N+](=O)[O-])C(=O)c1ccccc1C2=O |  | 3.16 µM (active) |
| COc1ccc(-n2nc(C(=O)NCC(=O)Nc3ccccn3)c3ccccc3c2=O)cc1 |  | 3.55 µM (active) |
| CC1=CC(C)(C)Nc2ccc(CSc3ccccc3)cc21 |  | 3.98 µM (active) |
| CC(C)=NOCc1ccc(-c2cc(-c3ccccc3)no2)cc1 | 5.94% [at 11.4 µM] |  |
| N[C@@](CCc1ccccc1)(C(=O)O)c1ccccc1 | -0.157% [at 11.4 µM] |  |
| CC(C)(C)c1ccc(OCC(=O)N/N=C/c2cc(Br)ccc2OC(=O)c2ccco2)cc1 | -3.57% |  |
| CCOC(=O)c1sc(NC(=O)CSc2nc(C)cc(C)n2)c(C#N)c1C |  | 10 µM (active) |
| COC(=O)N1CCC2(CCCN(c3ccccn3)C2)CC1 | -21.1% |  |
| Cc1snc(SCC(=O)N/N=C(\N)COc2cccc(C(F)(F)F)c2)c1C#N |  | 3.16 µM (active) |
| C/C(=N\N1CCN(C2c3ccccc3-c3ccccc32)CC1)c1cccnc1 |  | 2.82 µM (active) |

| Structure (SMILES) | activity, negative = inhibition | AC50 |
| --- | --- | --- |
| COc1ccc(C(C(=O)NC2CCCCC2)N(C(=O)c2sc(C)nc2C)c2ccc(OC)cc2)cc1 (stereo unspecified) |  | 12.6 µM (active) |
| CCn1c(SCC(=O)NC2CCCCC2)nnc1-c1cc2cccc(OC)c2o1 |  | 10 µM (active) |
| COC(=O)c1c(NC(=O)CC2Nc3ccccc3NC2=O)sc(C)c1C (stereo unspecified) |  | 3.55 µM (active) |
| Cn1cc([N+](=O)[O-])c(C(=O)Nc2cc(Oc3cccnc3)cc([N+](=O)[O-])c2)n1 |  | 0.501 µM (active) |
| CN1CCN(S(=O)(=O)c2ccc3[nH]cc(C(=O)O)c(=O)c3c2)CC1 | -5.58% |  |
| Cc1noc(C)c1-c1ccc2ncnc(NCCN3CCOCC3)c2c1 |  | 12.6 µM (active) |
| COc1ccc(-c2ccc(C(=S)N3CCN(C(C)=O)CC3)o2)cc1 |  | 25.1 µM (active) |
| O=C(Nc1ccc(Cl)cc1)c1cnc(-c2ccccc2)nc1-c1ccccc1 | -16% |  |
| CC1Cc2ccccc2N1C(=O)c1cc2c(=O)n3ccccc3nc2n1C (stereo unspecified) | -16.7% |  |
| O=[N+]([O-])c1cccc(-c2nc(-c3ccccc3)c(-c3cccs3)[nH]2)c1 | -13.1% [at 2.29 µM] |  |
| S=C(S)NCCCn1ccnc1 |  | 1.58 µM (active) |
| COc1ccccc1-n1c(SCC(=O)N2CCCC2)nc2cccnc21 |  | 15.8 µM (active) |
| CC(C)(C[C@@]1(C)NC(=O)NC1=O)OCc1ccccc1 | -6.17% [at 11.4 µM] |  |
| COc1ccc(CCNC(=O)C2CCN(S(=O)(=O)c3cccc4nsnc34)CC2)cc1OC |  | 3.98 µM (active) |
| Cc1cccc(OCC(=O)N/N=C\C=C\c2ccc3c(c2)OCO3)c1C |  | 2.24 µM (active) |
| CC(SCc1cn2cc(Cl)ccc2n1)C(=O)O (stereo unspecified) | -11.1% |  |
| CCCCN(C)S(=O)(=O)c1ccc(C(=O)Nc2nnc(CSC)o2)cc1 | 24% |  |
| O=[N+]([O-])c1ccc(C=Nc2ccc(Cl)cc2Cl)s1 | -29.3% |  |
| Cc1cccc(C(=O)N/N=C/c2ccc(OCC(=O)N3CCCCC3)cc2)c1 |  | 20 µM (active) |
| Clc1ccc(CN2CCCN(Cc3ccc(Cl)cc3)C2c2cc3ccccc3c3ccccc23)cc1 | -6.95% [at 11.4 µM] |  |
| O=C(CSc1ccc(Cl)cc1)Nc1ccc(N2CCN(c3ccccc3)CC2)c(F)c1 | -28.4% |  |
| O=C(/C=C\NCC(=O)c1ccccc1)c1ccc(F)cc1 |  | 14.1 µM (active) |
| CC(C)c1nc2ccccn2c1NC1CCCCC1 |  | 14.1 µM (active) |
| CSc1nc(Oc2ccc(=O)[nH]n2)nc(N(C)C)n1 | -5.03% |  |
| N#Cc1ccc(CN2CC3(CCN(C(=O)c4cc(C(F)(F)F)cc(C(F)(F)F)c4)CC3)C2)cc1 | -22.2% |  |
| Cc1cccc(NC(=O)c2cc(N3C(=O)CCC3=O)ccc2Cl)n1 | -1.39% |  |

| Structure (SMILES) | activity, negative = inhibition | AC50 |
| --- | --- | --- |
| Nc1nonc1-c1noc(CCCN2C(=O)c3ccccc3C2=O)n1 |  | 7.94 µM (active) |
| COc1ccc2cc3cc(C(=O)Nc4ccc5c(c4)OCO5)oc3nc2c1 |  | 0.355 µM (active) |
| O=C(O)[C@H](Cc1c[nH]c2ccccc12)N1C(=O)c2ccccc2C1=O | -3.21% [at 11.4 µM] |  |
| O=C(c1ccc2c(c1)N(Cc1ccccc1)C(=O)CS2)N1CCOCC1 | -28.8% |  |
| Cc1ccccc1-c1nccc(NCc2cccs2)n1 |  | 2 µM (active) |
| Cc1cc(C)c(NC(=O)NC(=O)c2ccc(F)cc2)c(C)n1 | -0.466% |  |
| CN(C)c1nc(NCc2ccccc2)nc(N/N=C/c2ccc(Cl)cc2Cl)n1 |  | 2.24 µM (active) |
| CSc1nncc(-c2ccc(F)c(F)c2)n1 | 13.4% |  |
| CSc1nsc(SC)c1NC(=O)Nc1ccccn1 | -5.92% |  |
| CCc1ccc(NC(=O)Cn2nc(C(F)(F)F)c3c2CCC3)cc1 |  | 12.6 µM (active) |
| O=C(Oc1cccc(Br)c1)c1cccnc1 | -29.3% |  |
| O=C(Nc1cccnc1)c1ccc2snnc2c1 |  | 11.2 µM (active) |
| O=C(NCCN1CCN(Cc2ccccc2)CC1)C1c2ccccc2C(=O)N2CCc3ccccc3C12 (stereo unspecified) | -22.2% [at 2.29 µM] |  |
| c1ccc(-c2nc3ccccc3o2)nc1 | -18.2% |  |
| Brc1ccc(C2=Nn3c(nnc3-c3cccnc3)SC2)s1 |  | 3.55 µM (active) |
| COc1cccc(-c2noc(-c3cccnc3)n2)c1 |  | 5.01 µM (active) |
| COC(=O)c1ccccc1OCC(=O)N1CCN(c2ccc(OC)cc2)CC1 | -29.6% [at 11.4 µM] |  |
| CCOC(=O)c1cccc(C(=O)OCC)n1 | -1.92% |  |
| Cc1sc(=NC(=O)c2ccco2)n(C)c1-c1ccc(F)cc1 | 25.2% |  |
| CN1CCN(c2ncc3nc(-c4cccs4)c(=O)n(-c4ccccc4)c3n2)CC1 |  | 31.6 µM (active) |
| O=C(c1cc(C(F)(F)F)cc(C(F)(F)F)c1)N1CCC2(CCN(Cc3ccccc3)CC2)CC1 | 6.76% |  |
| CCOC(=O)CSCC(NC(=O)OC(C)(C)C)C(=O)OCC (stereo unspecified) | -18.6% |  |
| COc1ccccc1CN(Cc1cc2cc(C)cc(C)c2[nH]c1=O)Cc1nnnn1CC1CCCO1 (stereo unspecified) |  | 10 µM (active) |
